# C diff growth: inhibitors of Clostridium difficile growth; actives 0.25% (n = 86,000); Clostridium difficile clinical isolate growth, OD600, 24 h; active compounds read low; growth activity, negative = inhibition, % at 16 µg/mL (by protocol);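 active = mean growth activity at or below -80% and every replicate also at or below -80%; inconclusive = mean at or below -80% but some replicate above -80%; inactive = mean growth activity above -80%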
# T cruzi growth-1: blocks T. cruzi growth in NIH3T3 culture; actives 5.9% (n = 77,000); T. cruzi beta-gal in NIH3T3, GalScreen luminescence, 90 h; inhibition, % at 8.34 µM; AID 624255;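 active = mean inhibition above about 93%, with at least 55% of replicates each passing it, limit read from the data, passing the limit was not always enough; inconclusive = only one of those two conditions holds; inactive = neither condition holds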
# Pf Dd2 inh: P. falciparum Dd2 growth inhibition | actives 2.3% (n = 94,000) | activity change, % at 10 µM | SYBR Green, 72 h; active compounds read low; in the data active = activity change below about -80%; inconclusive = no clear call, values can overlap the other calls
# T cruzi growth-2: Trypanosoma cruzi proliferation inhibition. shares compounds with T cruzi growth-1. T. cruzi beta-gal in NIH3T3, GalScreen luminescence, 90 h. inhibition, % at 8.35 µM. actives 72% (n = 5,600). AID 651739;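 active = mean replicate inhibition above about 95% and at least 55% of replicates individually reaching it, limit read from the data; inconclusive = only one of the two criteria is met; inactive = neither criterion is met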
# T cruzi growth-3: Trypanosoma cruzi proliferation inhibition. shares compounds with T cruzi growth-1. T. cruzi beta-gal in NIH3T3, GalScreen luminescence, 90 h. inhibition, % at 2.09 µM. actives 21% (n = 5,600);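 active = mean inhibition above about 95%, with at least 55% of replicates also reaching it, limit read from the data; inconclusive = meets just one of the two conditions; inactive = meets neither condition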
# NIH3T3 tox: cytotoxicity in mouse NIH/3T3 fibroblasts. shares compounds with T cruzi growth-1. NIH/3T3 viability, CellTiter-Glo ATP luminescence, 90 h. cytotoxicity (signal decrease), % at 8.35 µM. actives 14% (n = 5,600);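 active = mean signal decrease across replicates above about 35% based on untreated-well scatter, with enough replicates individually passing, limit read from the data; inconclusive = no rule stated though some were filed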
# NIH3T3 tox 2: NIH/3T3 (mouse) viability loss; shares compounds with T cruzi growth-1; AID 651744; actives 56% (n = 5,600); inhibition, % at 24.9 µM; NIH/3T3 viability, CellTiter-Glo ATP luminescence, 90 h;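 active = mean loss of cell viability signal at or above a set limit, and enough replicates individually reaching it; inconclusive = meets only the mean limit or only the replicate share; inactive = meets neither condition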
# A number is an active result; – = inactive; ? = inconclusive; · = no result shown; ! = not confirmed by another sample. Sampled rows, rich in hits. Any-hit rate of the full collection: about 6.8%.
SMILES,C diff growth,T cruzi growth-1,Pf Dd2 inh,T cruzi growth-2,T cruzi growth-3,NIH3T3 tox,NIH3T3 tox 2
COCC(=O)N1CC2(C1)CN(Cc1ccccc1Cl)[C@H](CO)c1[nH]c3cc(OC)ccc3c12,–,·,–,·,·,·,·
COc1cccc(-c2ccc3c(c2)O[C@@H](CN(C)C(=O)C2CC2)[C@H](C)CN([C@@H](C)CO)S3(=O)=O)c1,·,–,–,·,·,·,·
O=C(N[C@@H]1C=C[C@@H](CC(=O)N2CCOCC2)O[C@@H]1CO)c1ccccn1,–,–,–,·,·,·,·
CN(C)C(=O)c1cc2c(c(-c3cccc(-c4ccccc4F)c3)n1)[C@H](CCO)N(S(C)(=O)=O)C2,–,·,–,·,·,·,·
C[C@@H]1CCCCO[C@H](CN(C)C(=O)Nc2ccc(C(F)(F)F)cc2)[C@H](C)CN([C@@H](C)CO)C(=O)c2cc(NC(=O)Nc3ccc(C(F)(F)F)cc3)ccc2O1,–,116,–,108,113,–,–
C[C@@H]1CN([C@@H](C)CO)S(=O)(=O)c2ccc(/C=C/c3ccccc3)cc2O[C@@H]1CN(C)C(=O)Nc1cccc(F)c1,–,127,–,101,105,?,29
CC(C)NC(=O)N[C@H]1C=C[C@@H](CC(=O)NCc2ccc(Oc3ccccc3)cc2)O[C@@H]1CO,–,–,–,·,·,·,·
C/C=C/c1ccc([C@H]2[C@@H](CO)N(S(C)(=O)=O)[C@H]2CNC(C)C)cc1,–,·,–,·,·,·,·
C[C@H]1CN([C@@H](C)CO)C(=O)Cc2cc(NC(=O)Nc3cccc4ccccc34)ccc2O[C@@H]1CN(C)CC1CCCCC1,–,–,–,·,·,·,·
CN1C(=O)c2cc(NC(=O)c3cccs3)ccc2OC[C@@H]2O[C@@H](CC(=O)N3CCOCC3)CC[C@@H]21,–,–,–,·,·,·,·
COc1cccc(C#Cc2ccc3c(c2)O[C@H](CN(C)C)[C@H](C)CN([C@H](C)CO)S3(=O)=O)c1,–,–,–,·,·,·,·
COc1ccc(S(=O)(=O)N2CCCCN3[C@H](CO)[C@H](c4ccc(C#CC5CC5)cc4)[C@H]3C2)cc1,–,100,–,106,111,54,105
Cc1ccc(S(=O)(=O)Nc2cccc3c2O[C@H](CN(C)Cc2ccc(C(=O)Nc4ccccc4N)cc2)[C@@H](C)CN([C@H](C)CO)C3=O)cc1,–,·,–,·,·,·,·
CN1c2ccc(Br)cc2[C@@H]2[C@@H](CCN2S(=O)(=O)c2ccc(F)cc2)[C@H]1CO,–,–,–,·,·,·,·
OC[C@@H]1[C@H](c2ccc(-c3cccnc3)cc2)[C@H]2CN(CC3CCOCC3)CCCCN12,–,97,–,?,–,–,–
C[C@H]1CCCCO[C@H](CN(C)C(=O)Nc2ccc(C(F)(F)F)cc2)[C@@H](C)CN([C@@H](C)CO)C(=O)c2cc(NC(=O)Nc3ccc4c(c3)OCO4)ccc2O1,–,107,-85,102,110,–,–
OC[C@@H]1[C@H](c2ccc(C#Cc3ccccc3)cc2)[C@H]2CN(Cc3cncnc3)CCCCN12,–,118.5,–,98.3,101.7,37.3,102.0
C[C@@H]1CN([C@H](C)CO)C(=O)c2cc(NC(=O)Cc3ccccc3)ccc2O[C@@H]1CN(C)Cc1ccc(Oc2ccccc2)cc1,·,–,–,·,·,·,·
C[C@@H]1CN([C@H](C)CO)C(=O)Cc2cc(NC(=O)Nc3ccccc3)ccc2O[C@H]1CN(C)Cc1ccncc1,–,98,–,–,–,–,–
C[C@H](C(=O)N(C)C[C@@H]1OCc2ccccc2-c2c(n(C)c3ccccc23)C(=O)N([C@@H](C)CO)C[C@H]1C)c1ccccc1,–,·,–,·,·,·,·
CCCNC(=O)N1CC[C@@H]2[C@H]1c1cc(-c3ccccc3)ccc1N(C)[C@H]2CO,–,?,–,108.1,103.9,–,–
C[C@H]1CN([C@@H](C)CO)S(=O)(=O)c2ccc(Br)cc2O[C@H]1CN(C)S(=O)(=O)c1ccccc1,–,·,–,·,·,·,·
O=S(=O)(c1ccc(F)cc1)N1CCCCN2[C@@H](CO)[C@H](c3ccc(C#CC4CC4)cc3)[C@@H]2C1,–,?,–,108.8,–,44.1,102.6
CCCNC(=O)N[C@H]1CC[C@@H](CC(=O)NC2CCCCC2)O[C@H]1CO,–,·,–,·,·,·,·
Cc1noc(C)c1S(=O)(=O)Nc1ccc2c(c1)C(=O)N([C@H](C)CO)C[C@@H](C)[C@H](CN(C)S(=O)(=O)c1ccc(F)cc1)O2,–,–,–,·,·,·,·
SMILES,C diff growth,T cruzi growth-1,Pf Dd2 inh,T cruzi growth-2,T cruzi growth-3,NIH3T3 tox,NIH3T3 tox 2
CO[C@H]1CN(C)C(=O)c2cc(NC(=O)Nc3cc(F)ccc3F)ccc2OC[C@H](C)NC[C@@H]1C,·,?,–,–,–,–,–
CN1c2ccc(-c3cccc(C#N)c3)cc2[C@@H]2[C@@H](CCN2C(=O)CC2CC2)[C@H]1CO,–,–,–,·,·,·,·
COC(=O)C[C@@H]1C=C[C@@H](NS(=O)(=O)c2ccccc2F)[C@@H](CO)O1,·,–,–,·,·,·,·
C[C@H](CO)N1C[C@H](C)[C@H](CN(C)Cc2ccc(Cl)c(Cl)c2)OCCCC[C@H](C)Oc2ccc(NC(=O)Nc3ccc(F)cc3)cc2C1=O,·,100,–,–,108,–,55
C[C@@H]1CCCCO[C@@H](CN(C)C(=O)Nc2cccc3ccccc23)[C@H](C)CN([C@H](C)CO)C(=O)c2cc(NC(=O)Nc3ccc(F)cc3)ccc2O1,–,96,–,102,109,–,–
C[C@H]1CN([C@@H](C)CO)C(=O)c2cc(NS(=O)(=O)c3cccs3)ccc2O[C@H]1CN(C)S(=O)(=O)c1cn(C)cn1,–,–,–,·,·,·,·
COc1ccc(S(=O)(=O)N(C)C[C@@H]2Oc3cc(C4=CCCC4)ccc3S(=O)(=O)N([C@H](C)CO)C[C@@H]2C)cc1,–,120.0,–,101.5,–,–,49.0
C[C@@H]1CN([C@@H](C)CO)C(=O)c2cc(NS(=O)(=O)c3ccc(Cl)cc3)ccc2O[C@@H](C)CCCCO[C@H]1CN(C)S(=O)(=O)c1ccc(F)cc1,–,104.9,–,103.6,–,–,–
C[C@@H]1CN([C@@H](C)CO)C(=O)c2cc(NC(=O)Cc3ccccc3)ccc2O[C@@H](C)CCCCO[C@H]1CN(C)CC1CCCCC1,–,116,–,109,–,–,58
O=C(C[C@H]1CC[C@@H]2[C@H](COC[C@H](O)CN2Cc2ccc(F)cc2)O1)NCc1ccncn1,–,–,–,·,·,·,·
COc1cccc(S(=O)(=O)N(C)C[C@H]2Oc3ncc(C#CCN(C)C)cc3C(=O)N([C@@H](C)CO)C[C@@H]2C)c1,–,–,–,·,·,·,·
Cc1cccc(S(=O)(=O)N2CCCCN3[C@H](C2)[C@H](c2ccc(C#CC4CC4)cc2)[C@@H]3CO)c1,–,108.4,–,108.9,98.4,–,64.7
CC(C)NC(=O)Nc1ccc2c(c1)C(=O)N([C@@H](C)CO)C[C@@H](C)[C@@H](CN(C)S(=O)(=O)c1cccs1)OCCCC[C@@H](C)O2,–,·,·,·,·,·,·
C[C@@H]1CN([C@H](C)CO)S(=O)(=O)c2ccc(C#Cc3ccccc3)cc2O[C@H]1CN(C)C(=O)c1ccccn1,–,–,–,·,·,·,·

# Screening results as filed in PubChem.
